How the values were obtained:
Assay in all cases: log2 ratio of Biotin-Ahx-Ub-VS probe labelling (fragment/DMSO); higher = less target engagement (more negative = stronger competition), active = hit call of the paper (q ≤ 0.05, log2 ratio ≤ -1)
Conditions in all cases: compound concentration: 200 uM; treatment time: 3 h
USP19 = molecular target: T1, USP19 (UniProt O94966)
T1 sequence (whole entry): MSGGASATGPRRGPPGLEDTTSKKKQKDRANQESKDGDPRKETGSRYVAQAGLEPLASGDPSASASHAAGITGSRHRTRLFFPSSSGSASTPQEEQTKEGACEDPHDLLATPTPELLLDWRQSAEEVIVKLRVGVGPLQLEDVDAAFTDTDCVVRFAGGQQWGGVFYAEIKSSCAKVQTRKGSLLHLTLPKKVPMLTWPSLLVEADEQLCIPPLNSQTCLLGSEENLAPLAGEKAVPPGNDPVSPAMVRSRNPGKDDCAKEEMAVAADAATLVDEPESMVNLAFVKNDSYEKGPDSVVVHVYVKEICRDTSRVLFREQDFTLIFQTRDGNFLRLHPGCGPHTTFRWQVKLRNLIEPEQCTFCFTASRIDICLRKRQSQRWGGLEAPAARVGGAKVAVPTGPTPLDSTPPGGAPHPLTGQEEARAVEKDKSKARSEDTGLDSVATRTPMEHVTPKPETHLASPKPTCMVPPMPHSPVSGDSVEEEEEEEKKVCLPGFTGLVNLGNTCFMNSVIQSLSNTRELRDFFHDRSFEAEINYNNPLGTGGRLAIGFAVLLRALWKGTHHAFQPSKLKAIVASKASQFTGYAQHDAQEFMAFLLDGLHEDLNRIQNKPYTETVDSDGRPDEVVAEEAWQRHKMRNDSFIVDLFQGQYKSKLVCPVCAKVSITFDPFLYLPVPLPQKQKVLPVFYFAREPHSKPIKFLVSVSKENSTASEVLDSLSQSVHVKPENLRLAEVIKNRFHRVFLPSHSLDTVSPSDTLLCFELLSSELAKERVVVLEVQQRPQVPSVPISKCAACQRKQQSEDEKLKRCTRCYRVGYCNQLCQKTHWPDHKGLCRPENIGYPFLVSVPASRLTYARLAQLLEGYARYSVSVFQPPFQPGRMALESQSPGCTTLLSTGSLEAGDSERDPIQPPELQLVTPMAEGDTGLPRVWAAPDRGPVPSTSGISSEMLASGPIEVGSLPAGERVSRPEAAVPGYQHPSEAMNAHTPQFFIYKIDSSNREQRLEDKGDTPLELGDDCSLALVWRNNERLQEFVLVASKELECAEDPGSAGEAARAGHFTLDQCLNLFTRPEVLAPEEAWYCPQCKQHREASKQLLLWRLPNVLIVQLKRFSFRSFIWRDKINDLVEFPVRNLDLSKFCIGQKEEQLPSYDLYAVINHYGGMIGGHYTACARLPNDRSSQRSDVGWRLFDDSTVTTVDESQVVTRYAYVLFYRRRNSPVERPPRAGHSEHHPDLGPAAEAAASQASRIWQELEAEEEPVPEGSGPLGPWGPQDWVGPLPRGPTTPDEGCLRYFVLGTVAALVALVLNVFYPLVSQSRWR
Outline: (§1)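 HEK293T lysate, 495 µg per sample in Tris/CHAPS/IGEPAL buffer with protease inhibitors, was treated in triplicate with fragment at 200 µM or vehicle for 3 h and then with Biotin-Ahx-Ub-VS at 0.5 µM final for 1 h. Labelled DUBs were NeutrAvidin-enriched, digested with LysC and trypsin, and run by diaPASEF LC-MS/MS. Spectronaut label-free quantities were global-median-normalised, and values are average log2 fragment/vehicle ratios by unpaired t-test on proteins with ≥2 unique peptides.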

USP24 = USP24 (UniProt Q9UPU5)
Outline: as §1

USP25 = molecular target: T2, USP25 (UniProt Q9UHP3)
T2 sequence (whole entry): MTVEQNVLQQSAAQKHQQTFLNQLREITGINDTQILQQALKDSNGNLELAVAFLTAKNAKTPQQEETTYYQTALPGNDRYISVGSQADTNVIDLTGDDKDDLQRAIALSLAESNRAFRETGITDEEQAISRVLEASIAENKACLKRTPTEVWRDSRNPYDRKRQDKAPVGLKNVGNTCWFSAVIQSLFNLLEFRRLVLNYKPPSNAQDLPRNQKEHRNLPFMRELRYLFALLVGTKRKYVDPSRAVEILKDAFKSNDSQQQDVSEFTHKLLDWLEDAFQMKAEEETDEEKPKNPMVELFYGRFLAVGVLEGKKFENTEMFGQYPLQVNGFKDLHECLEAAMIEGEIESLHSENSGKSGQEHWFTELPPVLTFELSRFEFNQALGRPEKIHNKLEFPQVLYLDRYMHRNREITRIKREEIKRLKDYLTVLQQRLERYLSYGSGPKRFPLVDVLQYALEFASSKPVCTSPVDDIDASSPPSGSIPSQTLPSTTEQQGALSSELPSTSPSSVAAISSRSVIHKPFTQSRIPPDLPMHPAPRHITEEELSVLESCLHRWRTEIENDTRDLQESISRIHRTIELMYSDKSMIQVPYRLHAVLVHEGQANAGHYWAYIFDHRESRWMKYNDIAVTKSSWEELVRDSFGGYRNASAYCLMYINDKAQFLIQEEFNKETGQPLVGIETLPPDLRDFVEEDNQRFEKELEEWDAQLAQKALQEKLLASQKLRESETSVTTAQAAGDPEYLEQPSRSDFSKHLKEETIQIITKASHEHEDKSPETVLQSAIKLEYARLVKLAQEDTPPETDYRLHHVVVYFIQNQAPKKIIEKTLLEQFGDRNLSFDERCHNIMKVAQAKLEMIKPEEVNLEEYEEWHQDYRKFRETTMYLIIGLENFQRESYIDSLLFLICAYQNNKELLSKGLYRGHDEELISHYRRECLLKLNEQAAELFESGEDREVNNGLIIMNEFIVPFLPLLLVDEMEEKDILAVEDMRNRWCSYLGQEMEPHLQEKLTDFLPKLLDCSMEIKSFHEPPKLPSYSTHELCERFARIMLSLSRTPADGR
Outline: as §1

USP28 = molecular target: T3, USP28 (UniProt Q96RU2)
T3 sequence (whole entry): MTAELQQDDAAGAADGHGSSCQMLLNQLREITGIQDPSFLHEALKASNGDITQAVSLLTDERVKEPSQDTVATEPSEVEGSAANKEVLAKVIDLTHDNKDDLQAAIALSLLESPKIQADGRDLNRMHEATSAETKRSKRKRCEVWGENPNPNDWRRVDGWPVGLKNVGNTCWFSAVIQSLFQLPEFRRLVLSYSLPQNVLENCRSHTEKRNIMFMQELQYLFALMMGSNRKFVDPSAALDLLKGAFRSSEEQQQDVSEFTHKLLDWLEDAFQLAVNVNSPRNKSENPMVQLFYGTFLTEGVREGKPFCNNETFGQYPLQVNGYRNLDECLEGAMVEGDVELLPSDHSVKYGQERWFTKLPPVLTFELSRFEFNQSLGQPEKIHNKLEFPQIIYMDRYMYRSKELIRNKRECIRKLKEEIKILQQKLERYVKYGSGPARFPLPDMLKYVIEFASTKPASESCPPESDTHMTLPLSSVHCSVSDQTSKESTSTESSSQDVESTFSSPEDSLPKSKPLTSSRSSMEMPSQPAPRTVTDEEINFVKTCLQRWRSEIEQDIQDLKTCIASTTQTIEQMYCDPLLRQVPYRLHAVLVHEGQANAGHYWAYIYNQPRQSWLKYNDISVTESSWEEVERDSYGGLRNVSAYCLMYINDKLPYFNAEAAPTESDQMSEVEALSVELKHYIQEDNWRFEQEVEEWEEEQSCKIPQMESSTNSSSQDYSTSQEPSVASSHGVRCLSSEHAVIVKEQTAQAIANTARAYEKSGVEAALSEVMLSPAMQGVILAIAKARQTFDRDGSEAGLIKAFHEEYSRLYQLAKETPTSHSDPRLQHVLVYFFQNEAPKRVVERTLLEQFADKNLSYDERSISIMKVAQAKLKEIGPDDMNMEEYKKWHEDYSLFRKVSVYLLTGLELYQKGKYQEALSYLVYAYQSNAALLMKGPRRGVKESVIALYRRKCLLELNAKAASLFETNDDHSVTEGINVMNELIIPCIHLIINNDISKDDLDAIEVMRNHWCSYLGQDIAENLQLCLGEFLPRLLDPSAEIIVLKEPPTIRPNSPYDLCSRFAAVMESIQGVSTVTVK
Outline: as §1

Measured: log2 ratio of Biotin-Ahx-Ub-VS probe labelling

USP24, sequence (Q9UPU5 whole entry): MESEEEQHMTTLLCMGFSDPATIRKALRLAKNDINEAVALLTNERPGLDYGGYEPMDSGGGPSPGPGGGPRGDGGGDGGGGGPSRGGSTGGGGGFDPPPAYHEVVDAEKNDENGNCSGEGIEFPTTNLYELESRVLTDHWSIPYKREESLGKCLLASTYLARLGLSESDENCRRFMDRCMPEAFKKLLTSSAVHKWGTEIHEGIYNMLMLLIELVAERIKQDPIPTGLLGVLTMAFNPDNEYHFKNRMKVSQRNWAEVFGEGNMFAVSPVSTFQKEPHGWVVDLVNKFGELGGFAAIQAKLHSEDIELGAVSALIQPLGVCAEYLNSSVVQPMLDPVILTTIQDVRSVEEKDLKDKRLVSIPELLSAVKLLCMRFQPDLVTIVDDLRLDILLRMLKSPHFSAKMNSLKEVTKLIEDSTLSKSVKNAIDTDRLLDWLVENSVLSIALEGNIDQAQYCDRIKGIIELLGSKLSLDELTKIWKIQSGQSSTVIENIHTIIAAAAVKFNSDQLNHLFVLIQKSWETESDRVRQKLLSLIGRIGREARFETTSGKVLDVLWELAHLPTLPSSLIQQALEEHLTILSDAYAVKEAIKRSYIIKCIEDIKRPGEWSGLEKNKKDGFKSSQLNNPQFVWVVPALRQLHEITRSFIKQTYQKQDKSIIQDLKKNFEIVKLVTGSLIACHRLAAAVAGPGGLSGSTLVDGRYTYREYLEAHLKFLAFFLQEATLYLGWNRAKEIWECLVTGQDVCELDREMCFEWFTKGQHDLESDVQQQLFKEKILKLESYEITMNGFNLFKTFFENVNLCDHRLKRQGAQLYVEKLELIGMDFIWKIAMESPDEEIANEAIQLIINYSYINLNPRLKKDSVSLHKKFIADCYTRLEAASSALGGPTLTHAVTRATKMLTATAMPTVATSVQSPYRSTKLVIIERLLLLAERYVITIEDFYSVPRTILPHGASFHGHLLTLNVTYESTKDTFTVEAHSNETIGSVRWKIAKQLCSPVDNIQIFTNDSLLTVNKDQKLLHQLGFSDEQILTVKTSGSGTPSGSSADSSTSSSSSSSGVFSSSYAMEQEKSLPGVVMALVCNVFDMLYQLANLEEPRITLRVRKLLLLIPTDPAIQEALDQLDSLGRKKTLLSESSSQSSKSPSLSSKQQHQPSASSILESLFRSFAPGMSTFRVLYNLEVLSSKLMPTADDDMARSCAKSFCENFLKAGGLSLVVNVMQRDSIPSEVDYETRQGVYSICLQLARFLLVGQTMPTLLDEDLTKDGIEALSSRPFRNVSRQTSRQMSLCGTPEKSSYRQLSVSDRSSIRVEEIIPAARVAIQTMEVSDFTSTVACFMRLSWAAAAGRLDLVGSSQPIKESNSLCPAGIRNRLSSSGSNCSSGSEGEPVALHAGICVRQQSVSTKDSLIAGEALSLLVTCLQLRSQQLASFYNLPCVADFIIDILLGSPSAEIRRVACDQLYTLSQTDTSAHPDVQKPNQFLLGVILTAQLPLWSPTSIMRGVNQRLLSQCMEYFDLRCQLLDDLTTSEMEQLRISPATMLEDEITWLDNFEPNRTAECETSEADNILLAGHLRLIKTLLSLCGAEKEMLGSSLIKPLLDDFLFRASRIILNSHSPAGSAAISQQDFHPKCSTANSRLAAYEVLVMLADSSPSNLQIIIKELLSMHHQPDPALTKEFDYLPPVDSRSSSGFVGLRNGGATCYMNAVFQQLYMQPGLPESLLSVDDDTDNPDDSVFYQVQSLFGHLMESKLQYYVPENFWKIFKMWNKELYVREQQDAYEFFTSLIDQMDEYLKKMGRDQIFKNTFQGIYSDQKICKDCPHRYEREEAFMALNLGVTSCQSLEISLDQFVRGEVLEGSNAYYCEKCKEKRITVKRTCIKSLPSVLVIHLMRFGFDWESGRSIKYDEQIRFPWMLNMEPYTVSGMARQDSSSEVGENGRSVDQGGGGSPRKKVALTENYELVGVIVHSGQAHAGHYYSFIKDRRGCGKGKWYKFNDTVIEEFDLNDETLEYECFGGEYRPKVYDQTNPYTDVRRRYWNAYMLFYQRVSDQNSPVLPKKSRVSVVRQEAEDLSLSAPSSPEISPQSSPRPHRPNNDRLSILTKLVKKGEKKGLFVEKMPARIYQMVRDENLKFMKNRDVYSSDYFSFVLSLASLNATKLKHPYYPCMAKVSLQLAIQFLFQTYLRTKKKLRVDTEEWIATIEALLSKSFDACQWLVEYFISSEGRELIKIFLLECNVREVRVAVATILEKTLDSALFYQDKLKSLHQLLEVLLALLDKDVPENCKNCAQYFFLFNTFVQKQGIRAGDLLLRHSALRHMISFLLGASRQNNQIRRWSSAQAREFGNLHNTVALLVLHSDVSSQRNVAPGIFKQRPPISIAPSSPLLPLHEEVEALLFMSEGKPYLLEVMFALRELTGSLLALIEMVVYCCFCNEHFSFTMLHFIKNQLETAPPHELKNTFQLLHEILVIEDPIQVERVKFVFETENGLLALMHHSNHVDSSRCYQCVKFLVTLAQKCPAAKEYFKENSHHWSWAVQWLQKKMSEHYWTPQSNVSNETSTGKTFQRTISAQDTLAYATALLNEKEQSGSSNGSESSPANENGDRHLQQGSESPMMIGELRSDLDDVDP

Cc1ccc(C)c(Oc2ccc(CNC(=O)CCl)cn2)c1.Cl
inactive: USP19 -0.382 | USP24 -0.83 | USP25 -0.627 | USP28 -0.765

Source: the supplement of paper PMC11732987, “Enantioselective OTUD7B fragment discovery through chemoproteomics screening and high-throughput optimisation” (Communications Chemistry, 2025)
